From the supplement of paper PMC8728848
This is one part of a sample in which the strongest signals are shown more often than they occur.

How the values were obtained:
Experiment in all cases: glycan array binding signal (z-score within array); higher = stronger binding
Conditions in all cases: glycan notation: IUPAC condensed, linker removed
[1] = target: Fuc(a1-2)Gal(b1-4)GlcNAc6S
Summary of the method: (§1)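 Arrays were curated from the Consortium for Functional Glycomics database, 3228 in total, and kept only where the protein sequence was available. Binding is expressed as a within-array Z-score. This score was averaged across arrays of the same protein sequence at different concentrations or buffers and across linkers, and negative values can be read as non-binding.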

[2] = target: Fuc(a1-2)Gal(b1-4)[Fuc(a1-3)]GlcNAc(b1-3)Gal(b1-4)[Fuc(a1-3)]GlcNAc(b1-3)Gal(b1-4)[Fuc(a1-3)]GlcNAc
Summary of the method: as §1

[3] = target: Fuc(a1-2)Gal6S(b1-4)Glc6S
Summary of the method: as §1

Fuc(a1-2)[Gal(a1-3)]Gal = target: Fuc(a1-2)[Gal(a1-3)]Gal
Summary of the method: as §1

[4] = target: Fuc(a1-2)[GalNAc(a1-3)]Gal(b1-4)GlcNAc
Summary of the method: as §1

Gal3S(b1-4)GlcNAc = target: Gal3S(b1-4)GlcNAc
Summary of the method: as §1

Gal3S4S(b1-4)GlcNAc = target: Gal3S4S(b1-4)GlcNAc
Summary of the method: as §1

Gal3S6S(b1-4)GlcNAc6S = target: Gal3S6S(b1-4)GlcNAc6S
Summary of the method: as §1

Gal6S(b1-4)Glc6S = target: Gal6S(b1-4)Glc6S
Summary of the method: as §1

Gal6S(b1-4)GlcNAc6S = target: Gal6S(b1-4)GlcNAc6S
Summary of the method: as §1

[5] = target: GlcNAc(b1-2)Gal(b1-3)GalNAc
Summary of the method: as §1

Man(a1-2)Man(a1-3)Man = target: Man(a1-2)Man(a1-3)Man
Summary of the method: as §1

[6] = target: Man(a1-2)Man(a1-3)[Man(a1-2)Man(a1-6)]Man(a1-6)[Man(a1-2)Man(a1-2)Man(a1-3)]Man
Summary of the method: as §1

Neu5Ac(a2-3)Gal(b1-4)Glc = target: Neu5Ac(a2-3)Gal(b1-4)Glc
Summary of the method: as §1

[7] = target: Neu5Ac(a2-6)Gal(b1-4)GlcNAc(b1-2)Man(a1-6)[Gal(b1-4)GlcNAc(b1-2)Man(a1-3)]Man(b1-4)GlcNAc(b1-4)GlcNAc
Summary of the method: as §1

Neu5Ac(a2-6)GalNAc = target: Neu5Ac(a2-6)GalNAc
Summary of the method: as §1

[8] = target: Fuc(a1-2)Gal(b1-4)GlcNAc(b1-3)Gal(b1-4)GlcNAc(b1-3)Gal(b1-4)GlcNAc
Summary of the method: as §1

Fuc(a1-2)GlcNAc = target: Fuc(a1-2)GlcNAc
Summary of the method: as §1

Fuc(b1-3)GlcNAc = target: Fuc(b1-3)GlcNAc
Summary of the method: as §1

Gal(a1-3)GalNAc = target: Gal(a1-3)GalNAc
Summary of the method: as §1

Gal(a1-4)Gal(b1-4)Glc = target: Gal(a1-4)Gal(b1-4)Glc
Summary of the method: as §1

[9] = target: Gal(b1-3)[GlcNAc(b1-6)]GalNAc
Summary of the method: as §1

[10] = target: Gal(b1-4)GlcNAc(b1-6)[Gal(b1-3)]GalNAc
Summary of the method: as §1

GalNAc(b1-3)GalNAc = target: GalNAc(b1-3)GalNAc
Summary of the method: as §1

GlcNAc(b1-3)Gal(b1-4)Glc = target: GlcNAc(b1-3)Gal(b1-4)Glc
Summary of the method: as §1

[11] = target: GlcNAc(b1-3)[GlcNAc(b1-6)]GlcNAc(b1-4)GlcNAc
Summary of the method: as §1

[12] = target: GlcNAc(b1-4)GlcNAc(b1-4)GlcNAc
Summary of the method: as §1

[13] = target: Neu5Ac(a2-3)Gal(b1-3)[Fuc(a1-4)]GlcNAc(b1-3)Gal(b1-4)[Fuc(a1-3)]GlcNAc
Summary of the method: as §1

[14] = target: Neu5Ac(a2-3)[Neu5Ac(a2-6)]GalNAc
Summary of the method: as §1

| Binder | glycan array binding signal (z-score) [1] | glycan array binding signal (z-score) [2] | glycan array binding signal (z-score) [3] | glycan array binding signal (z-score) (Fuc(a1-2)[Gal(a1-3)]Gal) | glycan array binding signal (z-score) [4] | glycan array binding signal (z-score) (Gal3S(b1-4)GlcNAc) | glycan array binding signal (z-score) (Gal3S4S(b1-4)GlcNAc) | glycan array binding signal (z-score) (Gal3S6S(b1-4)GlcNAc6S) | glycan array binding signal (z-score) (Gal6S(b1-4)Glc6S) | glycan array binding signal (z-score) (Gal6S(b1-4)GlcNAc6S) | glycan array binding signal (z-score) [5] | glycan array binding signal (z-score) (Man(a1-2)Man(a1-3)Man) | glycan array binding signal (z-score) [6] | glycan array binding signal (z-score) (Neu5Ac(a2-3)Gal(b1-4)Glc) | glycan array binding signal (z-score) [7] | glycan array binding signal (z-score) (Neu5Ac(a2-6)GalNAc) | glycan array binding signal (z-score) [8] | glycan array binding signal (z-score) (Fuc(a1-2)GlcNAc) | glycan array binding signal (z-score) (Fuc(b1-3)GlcNAc) | glycan array binding signal (z-score) (Gal(a1-3)GalNAc) | glycan array binding signal (z-score) (Gal(a1-4)Gal(b1-4)Glc) | glycan array binding signal (z-score) [9] | glycan array binding signal (z-score) [10] | glycan array binding signal (z-score) (GalNAc(b1-3)GalNAc) | glycan array binding signal (z-score) (GlcNAc(b1-3)Gal(b1-4)Glc) | glycan array binding signal (z-score) [11] | glycan array binding signal (z-score) [12] | glycan array binding signal (z-score) [13] | glycan array binding signal (z-score) [14] |
| --- | --- | --- | --- | --- | --- | --- | --- | --- | --- | --- | --- | --- | --- | --- | --- | --- | --- | --- | --- | --- | --- | --- | --- | --- | --- | --- | --- | --- | --- |
| CBM32-4 (Clostridium perfringens), P26831 (protein) MGSSHHHHHHSSGLVPRGSHMASVYEPSLVDAYVGDDGAKKAVDGDLKTRVKFLGAPSTGDTIVYDLGQEILVDNLKYVVLDTEVDHVRDGKIQLSLDGETWTDAINIGDGVENGVDDMFSTPLKNGYKHGNQSGGIVPIDSAYVEGDNLNQKARYVRILFTAPYRHRWTVINELMINNGEYIPTVNDPT | -0.104 | -0.29 | 4.3 | -0.4 | -0.266 | -0.195 | 3.87 | 5.67 | 4.96 | 4.9 | -0.264 | -0.021 | -0.564 | -0.183 | -0.336 | -0.363 | – | – | – | – | – | – | – | – | – | – | – | – | – |
| F17eG (Escherichia coli), Q9RH92 (protein) MTNFYKVFLAVFILVCCNISHAAVSFIGSTENDVGPSQSSYSRTHAMDNLPFVYNTGYNIGYQNANVWRISGGFCVGLDGKVDLPVVGSLDGQSIYGLTEEVGLLIWMGDTNYSRGTAMSGNSWENVFSGWCVGNYVSTQGLSVHVRPVILKRNSSAQYSVQKTSIGSIRMRPYNGSSAGSVQTTVNFSLNPFTLNDTVTSCRLLTPSAVNVSLAAISAGQLPSSGDEVVAGTTSLKLQCDAGVTVWATLTDATTPSNRSDILTLTGASTATGVGLRIYKNTDSTPLKFGPDSPVKGNENQWQLSTGTETSPSVRLYVKYVNTGEGINPGTVNGISTFTFSYQ | – | – | – | – | – | – | – | – | – | – | – | -0.302 | – | – | – | – | -0.298 | -0.176 | -0.315 | -0.302 | -0.293 | 4.13 | -0.31 | 4.3 | 4.59 | 4.3 | 0.197 | -0.097 | -0.208 |
